# PubChem BioAssay (NCI)
# Compounds without any hit were thinned out: in the full panel of roughly 83,000, 20% have a hit.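 How to read the values: 0–100, growth inhibition (40 = 60% inhibited); 0, no net growth; -100 to 0, cell death (-40 = 40% of starting cells died; -100 = all dead).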 Unmarked numbers belong to inactive results. The source made the active and inactive calls. Rule for the calls: active = growth percent below 10; inactive = the rest.
# Tests used:
# Test in all cases: NCI-60 one-dose screen, 48 h (100 = growth as untreated, 0 = no growth, -100 = all killed)
# Details in all cases: 10 µM unless noted
# NCI-H23 lung = tested on: NCI-H23 lung
# NCI-H226 lung = tested on: NCI-H226 lung
# NCI-H322M lung = tested on: NCI-H322M lung
# HOP-62 NSCLC = tested on: HOP-62 NSCLC
# NCI-H460 lung = tested on: NCI-H460 lung
# HOP-92 NSCLC = tested on: HOP-92 NSCLC
# NCI-H522 lung = tested on: NCI-H522 lung
# A549/ATCC NSCLC = tested on: A549/ATCC NSCLC
# 786-0 renal = tested on: 786-0 renal
# COLO 205 colon = tested on: COLO 205 colon
# DU-145 prostate = tested on: DU-145 prostate
# K-562 leukemia = tested on: K-562 leukemia
# MALME-3M melanoma = tested on: MALME-3M melanoma
# MDA-MB-231 breast = tested on: MDA-MB-231 breast
# RXF 393 renal = tested on: RXF 393 renal
# SF-268 CNS = tested on: SF-268 CNS
# SF-295 CNS = tested on: SF-295 CNS
# SF-539 CNS = tested on: SF-539 CNS
# UACC-257 melanoma = tested on: UACC-257 melanoma
# M14 melanoma = tested on: M14 melanoma
SMILES,growth (NCI-H23 lung),growth (NCI-H226 lung),growth (NCI-H322M lung),growth (HOP-62 NSCLC),growth (NCI-H460 lung),growth (HOP-92 NSCLC),growth (NCI-H522 lung),growth (A549/ATCC NSCLC),growth (786-0 renal),growth (COLO 205 colon),growth (DU-145 prostate),growth (K-562 leukemia),growth (MALME-3M melanoma),growth (MDA-MB-231 breast),growth (RXF 393 renal),growth (SF-268 CNS),growth (SF-295 CNS),growth (SF-539 CNS),growth (UACC-257 melanoma),growth (M14 melanoma)
CCN1CCN(CCOc2ccc(CNc3ccc4nc(CCC5CCCCC5)[nH]c4c3)cc2)CC1,75.6%,38.9%,66.1%,50.4%,42.8%,22.4%,32%,48.3%,-11.7% (active),-74.3% (active),50.3%,6.76% (active),-88.2% (active),-31.4% (active),28.2%,54.4%,48%,-87.1% (active),-69.4% (active),-76.5% (active)
O=c1oc2ccccc2cc1-c1nn(-c2ccccc2)cc1/C=N/Nc1nc(-c2ccccc2)c(N=Nc2ccccc2)s1,88.1%,99.5%,105%,71.6%,73.5%,79.7%,41.5%,50.1%,90.7%,72.8%,76.8%,21.7%,77%,68.8%,98.1%,79.3%,70.9%,88.5%,86.5%,45.4%
COC1CC(O)C2=C(CC3C(/C(C)=C\CC=C(C)C)CCC3(C)O2)C1=O (stereo not given),97.9%,101%,101%,105%,104%,97.5%,90.1%,95.2%,103%,119%,101%,96.7%,102%,115%,110%,91.1%,107%,109%,95.2%,106%
COc1cc(C(=O)n2nc(NCCCc3ccccc3)c3cc(N)ccc32)cc(OC)c1OC,92.8%,89.7%,106%,93.5%,102%,88.9%,74.6%,93.3%,96.1%,113%,106%,88.9%,100%,83.1%,101%,96.7%,81%,93.1%,120%,93.6%
Nc1cc(-c2ccc(Cl)cc2)nn1-c1nc(-c2ccc(Br)cc2)cs1,100%,96.3%,93.3%,97.9%,105%,90%,84.2%,88.1%,93.6%,100%,108%,105%,86.7%,97.3%,103%,106%,96.6%,97.9%,92.1%,96.1%
CCCc1cc(CCC)n2nc(N)nc2n1,103%,94.8%,97.9%,97.5%,110%,106%,109%,112%,97.1%,103%,117%,121%,116%,125%,102%,110%,96.4%,112%,118%,111%
C=C(CNCCc1ccc(O)cc1)[C@@H]1CC[C@]2(CO)CC[C@]3(C)[C@H](CC[C@@H]4[C@@]5(C)CCC(N)C(C)(C)[C@@H]5CC[C@]43C)[C@@H]12 (stereo not given in full),-66.5% (active),87.6%,-53.7% (active),-74.7% (active),-86.7% (active),-78.8% (active),-64.8% (active),-66.6% (active),-87.3% (active),-72.2% (active),-68.6% (active),-50.9% (active),-86.2% (active),-80.5% (active),-90.9% (active),-74.3% (active),-82% (active),-93.4% (active),-77.3% (active),-81.8% (active)
COc1cccc(-c2nn(-c3ccccc3)cc2-c2ccnc(-c3cccnc3)c2)c1,86.5%,95%,109%,97.4%,92%,95%,86.9%,96.4%,98.1%,94.3%,104%,81.2%,83%,86.8%,107%,94.9%,89.2%,90.1%,117%,92.8%
O=C(CSc1nc(-c2ccccc2)cn1-c1ccc(Cl)cc1)c1ccc([N+](=O)[O-])cc1,78.5%,84.7%,89%,96.2%,79.5%,87.5%,70.5%,86.8%,90.3%,96.1%,93.2%,76.7%,103%,81.8%,71.2%,-86.7% (active),95.4%,92.4%,97.9%,82%
CC(C)C(=O)Nc1ncc(C(=O)NCCN(Cc2ccccc2)C(=O)c2ccc(S(=O)(=O)Nc3ccccc3)cc2)s1,97.3%,98%,98.9%,94.3%,99.8%,106%,83.6%,103%,96.6%,118%,109%,98.4%,111%,96.5%,95%,89.5%,100%,89.3%,105%,101%
COc1cc(OC)cc(C(=O)Nc2cnc(Nc3ccc(N4CCOCC4)nc3)nc2Oc2ccc(C(F)(F)F)cc2)c1,82%,39.9%,77.4%,43.1%,31.1%,86.7%,77.1%,35.4%,54.8%,83%,78.8%,97%,57.2%,44%,76.5%,78.7%,77%,34%,16.7%,93.1%
CC/C(=C(/c1ccc(Cl)cc1)c1ccc(OCCN2CCCCCC2)cc1)c1ccccc1,77.5%,97.6%,107%,103%,56.4%,80.3%,89.6%,59.5%,85.2%,37%,97.2%,19.8%,98.5%,83%,72.5%,81.6%,98.3%,84.3%,92.4%,81.6%
Clc1ccc(C2=Nn3c(nnc3-c3cc(Cl)cc(Cl)c3Cl)SC2)cc1,65.8%,75.3%,71.4%,16.2%,16.4%,55.6%,21.4%,58.2%,3.83% (active),40.5%,-16.6% (active),12.4%,44.4%,65.3%,66.2%,35%,14.8%,72.9%,71.5%,11.7%
O=C(/C=C/c1ccco1)Nc1ncc(Cc2ccc(F)cc2)s1,23.4%,51.8%,47.2%,25.8%,6.54% (active),90.5%,-2.92% (active),23.9%,38.4%,4.77% (active),19%,10.8%,59%,45.5%,12.7%,54.9%,11.7%,-21.3% (active),45.2%,16.7%
COc1cc2c(c(OC)c1OC)CCC(c1cccc(C(=O)Nc3ccc([N+](=O)[O-])cc3)c1)O2 (stereo not given),47.2%,48.3%,68.3%,76.7%,58.8%,42.6%,49.6%,55.2%,70.1%,73.2%,57%,21.8%,68.3%,37.1%,69.8%,59.3%,39.8%,76.2%,50.9%,30.7%
